The values below come from PubChem BioAssay (Tox21).

Inconclusive results are not listed. The source made the active and inactive calls. Calls follow the shape of the dose curve; as a rule, active = well fitted inhibition curve with a large enough effect in the repeat runs; inconclusive = weak or mixed curves; inactive = no such curve, though single readings can be large or run the other way.
% is scaled to controls: 0 for no effect and ±100 for the full control effect; potency is read from the fitted curve at half-maximal effect.

Chain of Cytochrome P450 2D6 (Homo sapiens) (P10635 whole entry, looked up): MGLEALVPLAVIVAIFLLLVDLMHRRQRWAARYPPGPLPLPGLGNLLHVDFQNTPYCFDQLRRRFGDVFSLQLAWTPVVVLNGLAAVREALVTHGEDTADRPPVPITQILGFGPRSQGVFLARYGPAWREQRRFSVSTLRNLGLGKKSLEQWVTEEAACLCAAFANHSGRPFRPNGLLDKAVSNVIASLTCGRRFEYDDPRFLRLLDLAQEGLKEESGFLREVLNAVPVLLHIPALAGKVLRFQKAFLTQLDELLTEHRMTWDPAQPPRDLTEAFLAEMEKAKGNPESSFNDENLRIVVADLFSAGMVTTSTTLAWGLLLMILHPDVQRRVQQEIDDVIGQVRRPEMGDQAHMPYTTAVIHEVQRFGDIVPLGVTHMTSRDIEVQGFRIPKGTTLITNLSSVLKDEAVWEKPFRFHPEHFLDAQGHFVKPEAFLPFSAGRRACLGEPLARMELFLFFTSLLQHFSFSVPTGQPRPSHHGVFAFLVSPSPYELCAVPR

This assay concerns the target Cytochrome P450 2D6 (Homo sapiens) (UniProt P10635). Description: Cytochrome P450 Family 2 Subfamily D Member 6 (CYP2D6) small molecule antagonists: luciferase reporter qHTS assay (AID 1671196). Also: nearly all actives have a fitted effect of over 50% in size. The settings on record: P450-Glo CYP2D6 enzyme assay, luciferin luminescence, 1 h; series mostly up to 115 µM; activity change, negative = inhibition: at the top concentration. The text has this: U.S. Tox21 Program National Center for Advancing Translational Sciences [NCATS] U.S. Environmental Protection Agency [EPA] National Institutes of Environmental Health Sciences [NIEHS] National Toxicology Program [NTP] U.S. Food and Drug Administration [FDA] Tox21 Assay Overview: Cytochrome P450 (CYP) enzymes are membrane-bound hemeproteins that play a key role in metabolism of drugs and xenobiotics. Evaluation of the effect of chemicals on CYP isozymes is useful to minimize the adverse drug reactions and toxicities in drug development process. Tox21 chemicals were tested for their effect on CYP enzyme activities by using P450-Glo (TM) screening systems (Promega Corporation, Madison, WI). These systems provide a luminescent method containing proluciferin substrates and are converted to luciferin products by CYP isozymes. The luciferin products formed are detected with a luciferin detection reagent, and the amount of light produced is proportional to CYP activity. P450-Glo (TM) CYP2D6 screening system (Catalog. No. V9890) was used to detect the compounds that interfere in CYP2D6 activity.
Tox21 Assay Protocol Summary: Two ul of enzyme-substrate mix was dispensed into medium binding white/solid 1536-well plates (Greiner Bio-One North America Inc., Monroe, NC) using a BioRaptr Flying Reagent Dispenser (FRD, Beckman Coulter, Brea, CA). […] The assay plates were incubated at room temperature for 10 min. Then 2 ul of NADPH regeneration solution was added to each well of the assay plates using an FRD and incubated at room temperature for 1 h. The reaction was stopped by adding 4 ul of detection reagent using an FRD and after 20 min incubation at room temperature the luminescence signal was measured using a ViewLux plate reader (Perkin Elmer, Shelton, CT). Data were expressed as relative luminescence units.
In general terms: In a reporter assay the amount or activity of a reporter protein is the signal.
As to `C(=C\c1ccccc1)/c1ccccc1`, the “activity change, negative = inhibition” value is -9.99% (inactive).

Turning to `C=CC(=O)[O-].C=CC(=O)[O-].[Zn+2]`, the Potency was 34.8 µM (active). On to `CN(C)CCC=C1c2ccccc2C=Cc2ccccc21`, for which the Potency was 6.17 µM (active). Consider `NNC(=O)CP(=O)(c1ccccc1)c1ccccc1`, for which the “activity change, negative = inhibition” value was -9.16% [at 53 µM] (inactive).

With `CC(=O)Oc1ccc([N+](=O)[O-])cc1CCl`, the “activity change, negative = inhibition” value was -24.6% (inactive). On the same count and under the same terms, the figure for `CC=C(Cl)Cl` is -21.6% (inactive). Turning to `CCOC(=O)c1ccccc1C(=C1C=C(Br)C(=O)C(Br)=C1)c1cc(Br)c(O)c(Br)c1`, the “activity change, negative = inhibition” value is -8.04% [at 53 µM] (inactive). `CC(=O)c1cc2ccccc2s1`: the “activity change, negative = inhibition” value was 1.62% [at 53 µM] (inactive). Regarding `CCCCCCCCCCCCCCN(CCO)CCO`, the Potency is 7.96 µM (active). Regarding `CC1(C)[C@H](C(=O)O)N2C(=O)C[C@H]2S1(=O)=O`, the “activity change, negative = inhibition” value was -4% [at 53 µM] (inactive).

In the case of `C=C1c2cccc(O)c2C(O)=C2C(=O)[C@]3(O)C(O)=C(C(N)=O)C(=O)[C@@H](N(C)C)[C@@H]3[C@@H](O)[C@H]12`, the “activity change, negative = inhibition” value is -7.81% [at 53 µM] (inactive).

In the case of `O=C1CCCCCCCCCCOCCCCO1`, the “activity change, negative = inhibition” value was -10.9% (inactive). As for `O=C(O)c1cccc(-c2noc(-c3ccccc3F)n2)c1`, the Potency is 3.47 µM (active). On the same count and under the same terms, the figure for `CN1CCCC(CC2c3ccccc3Sc3ccccc32)C1` (stereo not given) is 0.389 µM (active).

`O=C=Nc1ccc(Cl)c(Cl)c1`: the “activity change, negative = inhibition” value was -20% (inactive). The same measure, in the same setting: the figure for `C=C(C)C(=O)OCCCCCCCCCCCCC` is 0.922% (inactive). For `Cc1ccco1`, the Potency was 34.8 µM (active).

`C/C=C/C=C/C=O`: the “activity change, negative = inhibition” value was -11.4% (inactive). As to `C=C(C)C(=O)OCCOCCOC(=O)C(=C)C`, the “activity change, negative = inhibition” value was -11.7% (inactive). The same measure, in the same setting: the figure for `Cc1ccc(OC(=O)c2ccccc2O)cc1` is -22.2% (inactive).

For `Cc1cc(=O)c2c(O)c3c(O)cc(=O)c4c3c3c(cc(O)c1c23)C(C)(C)C=4O`, the activity change, negative = inhibition was -16.7% [at 23.6 µM] (inactive). The same measure, in the same setting: the figure for `CCC=CC#N` is -0.985% (inactive); for `CCOC(=O)c1ccc(I)cc1` it is -9.72% (inactive). Turning to `CCCC(C(=O)OCCN(CC)CC)(c1ccccc1)c1ccccc1`, the Potency was 0.275 µM (active). For the compound `CCc1ccccc1`, the “activity change, negative = inhibition” value was -2.73% (inactive).

On to `Cc1cscn1`, for which the “activity change, negative = inhibition” value was 2.06% (inactive). For the compound `CC(C)(c1ccccc1)c1ccccc1`, the Potency is 58.8 µM (active). Turning to `CC(C)C[C@H](NC(=O)[C@H](CCc1ccccc1)NC(=O)CN1CCOCC1)C(=O)N[C@@H](Cc1ccccc1)C(=O)N[C@@H](CC(C)C)C(=O)[C@@]1(C)CO1`, the “activity change, negative = inhibition” value was -8.93% [at 53 µM] (inactive). For `C=C1CCC2CC1C2(C)C` (stereo not given), the “activity change, negative = inhibition” value is 1.42% (inactive). On the same count and under the same terms, the figure for `Oc1ccc(Cl)c2cccnc12` is -6.98% [at 53 µM] (inactive).

Consider `CCC(C)COC(=O)CC(C)C` (stereo not given), for which the “activity change, negative = inhibition” value is -34.6% (inactive). `c1ccc(C[n+]2cccc3ccccc32)cc1`: the Potency was 3.17 µM (active). For the compound `CCCCCCCCC(CCCCCC)C(=O)O` (stereo not given), the “activity change, negative = inhibition” value is -7.57% (inactive).

For `CCn1cc(C(=O)O)c(=O)c2cc(F)c(N3CCNCC3)cc21`, the “activity change, negative = inhibition” value was -9.62% [at 53 µM] (inactive).

In the case of `FC(F)(F)c1ccccc1Cl`, the Potency is 46 µM (active). Consider `C[C@]1(Cn2ccnn2)[C@H](C(=O)O)N2C(=O)C[C@H]2S1(=O)=O`, for which the “activity change, negative = inhibition” value was -85.9% [at 53 µM] (inactive). Still for that read-out and setting: the figure for `CC(=O)N/N=C/c1ccc([N+](=O)[O-])o1` is -20.4% [at 53 µM] (inactive). As for `CCN(CC)CCNC(=O)COc1ccc(OC)cc1`, the Potency is 13.8 µM (active). In the case of `O=[N+]([O-])c1ccc(Nc2ccc(Nc3ccccc3)c(S(=O)(=O)O)c2)c([N+](=O)[O-])c1`, the “activity change, negative = inhibition” value is -6.16% (inactive).

For the compound `CCC(C)COC(C)=O` (stereo not given), the “activity change, negative = inhibition” value was -1.11% (inactive).
